Test [1] in a line: qHTS assay for small molecules that induce genotoxicity in human embryonic kidney cells expressing luciferase-tagged ATAD5 (AID 651632). Also: nearly all actives have a fitted effect of over 15% in size. Put shortly:
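Increased luciferase signal from ATAD5-tagged reporter cells indicates DNA-damage-driven ATAD5 induction. HEK293T cells are treated for 16 hr at 37C before detection with Amplite.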

The nature of test [2]: qHTS assay for small molecule disruptors of the mitochondrial membrane potential - cell viability (AID 720634; calls by dose curve; also: nearly all actives have a fitted effect of over 20% in size; also: potency is read from the fitted curve at half-maximal effect). Put shortly:
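After overnight attachment at 37 C, HepG2 cells received compound or DMSO vehicle for 1 hr. Viability is then taken from ATP-driven luminescence following a 30 min room-temperature CellTiter-Glo step.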
In general terms: qHTS replaces the single test concentration by a dilution series.

Test [3] can be described thus: qHTS assay for small molecule disruptors of the mitochondrial membrane potential (AID 720635). Also: potency is read from the fitted curve at half-maximal effect. The procedure, abridged:
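HepG2 cells (2,000/well) attached overnight at 37C, then took compound for 1 hr at 37C, 5% CO2. Mito-MPS dye was added for 30 min; fluorescence was read at 490/535 nm (monomers) and 540/590 nm (aggregates).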

Test [4] is described as follows: qHTS assay to test for compound auto fluorescence at 590 nm (red) in HepG2 cells (AID 720674). The procedure, abridged: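 Intrinsic compound fluorescence in the red window (Ex/Em 540/590 nm) is measured in attached HepG2 cells exposed for 1 hr, DMSO vehicle as baseline, benchmarked to Rose Bengal sodium.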
The nature of test [5]: qHTS assay to test for compound auto fluorescence at 535 nm (green) in HepG2 cells (AID 720675). Also: potency is read from the fitted curve at half-maximal effect.
Test [6] can be described thus: qHTS assay to test for compound auto fluorescence at 460 nm (blue) in HEK293 cells (AID 720678). Also: potency is read from the fitted curve at half-maximal effect. Put shortly: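 Auto fluorescence in the blue band was quantified as triamterene equivalency. HEK293 cells were seeded at 2,000/well, dosed after a 4-5 hr attachment, and kept overnight at 37C before the 405/460 nm reading.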
The nature of test [7]: qHTS assay to test for compound auto fluorescence at 590 nm (red) in HEK293 cells (AID 720679). The procedure, abridged:
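Autofluorescence equivalency to Rose Bengal sodium, 540/590nm, in HEK293 cells exposed overnight to 23 nL compound per well.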

Test [8] can be described thus: qHTS assay for small molecule agonists of the p53 signaling pathway - cell viability (AID 651633; calls by dose curve; also: nearly all actives have a fitted effect of over 30% in size; also: potency is read from the fitted curve at half-maximal effect). The procedure, abridged: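 p53RE-bla cells, seeded at 4,000 per well and rested 5 h at 37 C/5% CO2, received compounds in DMSO for 16 h at 37 C. CellTiter-Glo was then added, and luminescence was read after 30 min at room temperature to gauge cytotoxicity.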
The nature of test [9]: qHTS assay for small molecules that induce genotoxicity in human embryonic kidney cells expressing luciferase-tagged ATAD5 - cell viability (AID 651634; calls by dose curve; also: nearly all actives have a fitted effect of over 25% in size; also: potency is read from the fitted curve at half-maximal effect). The procedure, abridged:
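Cytotoxicity counterscreen in HEK293T cells bearing an ATAD5-luciferase reporter: live-cell protease activity measured by CellTiter-Fluor fluorescence after 15.5 hr compound exposure.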

Values joined by “and” are separate entries in the source; they are usually repeats but may differ in a detail not shown here. Equal entries are not always repeated. Values without a mark were called inactive. Results filed as inconclusive are left out. Active and inactive are the calls of the source. Unless noted, calls follow the shape of the dose curve; as a rule, active = well fitted curve in the direction sought with a large enough effect in the repeat runs; inconclusive = weak or mixed curves; inactive = no such curve, though single readings can be large; an effect the other way counts as inactive or inconclusive.
Tags tell the direction and shape of the fitted curve or compound fluorescence and quenching.

`O=C(c1ccc(O)c(O)c1)c1ccc(O)cc1O`: the Potency result in [1], in [2], in test [4], in test [5] and in [7] was “inactive” each time. Further, the Potency in test [3] was 3.85 µM (active); in test [6] it was 31.6 µM [fluorescent] (active).
As to `Cc1cc(C(C)(C)C)c(O)c(C)c1Cn1c(=O)n(Cc2c(C)cc(C(C)(C)C)c(O)c2C)c(=O)n(Cc2c(C)cc(C(C)(C)C)c(O)c2C)c1=O`, the Potency result in test [8], in test [9], in test [2], in test [5], in test [6] and in test [7] was “inactive” in each case.
On to `CN(C)C(=O)COC(=O)Cc1ccc(OC(=O)c2ccc(N=C(N)N)cc2)cc1`, for which the Potency result in [8], in test [9], in test [2], in test [4], in test [5] and in test [6] was “inactive” each time. Moreover, in test [7], the Potency entry is “inactive”.
Regarding `C#C[C@]1(O)CC[C@H]2[C@@H]3[C@H](C)CC4=C(CCC(=O)C4)[C@H]3CC[C@@]21C`, the Potency entry in [9], in test [2], in test [4], in test [5], in test [6] and in test [7] was “inactive” in each case.
As to `O=C1OC2(c3ccc(O)cc3Oc3cc(O)ccc32)c2ccc(N=C=S)cc21`, the Potency entry in test [1], in [9], in test [2], in [4], in test [6] and in [7] was “inactive” each time. Also, the Potency in test [5] is 39.8 µM (active).
On to `Cc1ccc(O)c(N)c1`, for which the Potency entry in test [2], in [4], in test [5], in [6] and in [7] was “inactive” each time.
With `c1ccc(C(O[C@@H]2CCCN(CCc3ccc4c(c3)OCO4)C2)c2ccccc2)cc1`, the Potency result in test [8], in [9], in test [4], in [5], in test [6] and in [7] was “inactive” throughout.
Take `O=c1oc2cc(O)ccc2c2oc3cc(O)ccc3c12`: the Potency entry in test [9], in test [2], in test [4], in test [5] and in test [7] was “inactive” in each case. In test [3], the Potency was 58.6 µM (active).
For the molecule `CC(=O)[C@H]1CC[C@H]2[C@@H]3CCC4=CC(=O)CC[C@]4(C)[C@H]3CC[C@]12C`, the Potency entry in test [9], in test [2], in [4], in test [5], in test [6] and in test [7] was “inactive” throughout.
In the case of `CN1CCC[C@@H]1CCO[C@](C)(c1ccccc1)c1ccc(Cl)cc1`, the Potency result in test [8], in test [9], in test [2], in [4], in test [5] and in test [6] was “inactive” throughout. In [7], the Potency entry is “inactive”.
Take `Cc1c(C)c2c(c(C)c1OC(=O)c1cccnc1)CC[C@@](C)(CCC[C@H](C)CCC[C@H](C)CCCC(C)C)O2`: the Potency result in test [8], in test [9], in [2], in test [4], in test [5] and in test [6] was “inactive” throughout. Further, in [7], the Potency result is “inactive”.
On to `CC[C@H](C)COC(=O)/C=C/c1ccc(N=Cc2ccc(OC)cc2)cc1`, for which the Potency result in [9], in test [5], in [6] and in test [7] was “inactive” in each case. Also, the Potency in [3] is 30.6 µM (active).
As for `CCCNCCC`, the Potency entry in [8], in [9], in test [2], in [3], in test [5] and in test [6] was “inactive” in each case. Besides, the Potency result in test [7] is “inactive”.
Take `C=CC(=O)OCCOC(=O)C=C`: the Potency result in [8], in test [2], in test [5], in test [6] and in test [7] was “inactive” each time. In [9], the Potency was 61.1 µM (active).
For the molecule `CCCCCCCCCCCCCCCC[N+](C)(C)CC`, the Potency in test [8] was 26.6 µM (active) and 61.3 µM (active); in test [9], 29.8 µM (active) and 24.4 µM (active); in test [2], 61.3 µM (active); in [3] it was 6.68 µM (active) and 27.4 µM (active). Further, the Potency result in [4], in [5], in [6] and in test [7] was “inactive” each time.
`CCCCCCCCCCC[C@@H](C[C@@H]1OC(=O)[C@H]1CCCCCC)OC(=O)[C@H](CC(C)C)NC=O`: the Potency entry in [8], in [9], in test [2], in test [4], in [5] and in test [6] was “inactive” each time. Besides, the Potency entry in test [7] was “inactive”.
With `CCN(CC)C(=O)c1cc(S(=O)(=O)Cc2ccccc2)c(N2CCC(c3ccccc3)CC2)cc1N(CC)CCN(C)C`, the Potency in [8] and in test [9] was 29.8 µM (active) throughout. The Potency result in test [4], in test [5], in test [6] and in test [7] was “inactive” each time.
With `Oc1cc(Cl)cc(Cl)c1Cl`, the Potency entry in [8], in [4], in [5], in test [6] and in test [7] was “inactive” throughout.
Consider `S=C([S-])NCCNC(=S)[S-].S=C([S-])NCCNC(=S)[S-].[Mn+2].[Zn+2]`, for which the Potency result in test [8], in test [9], in test [2], in [4], in [5] and in [6] was “inactive” in each case. For the same molecule, the Potency result in test [7] is “inactive”.
On to `Cc1c(F)c(N2CCNC(C)C2)cc2c1c(=O)c(C(=O)O)cn2C1CC1` (centres undefined), for which the Potency entry in test [1], in [9], in test [2], in test [5], in test [6] and in [7] was “inactive” in each case.
As to `O=C1CCc2ccc(OCCCCN3CCN(c4cccc(Cl)c4Cl)CC3)cc2N1`, the Potency in test [8] was 23.7 µM (active). The Potency entry in test [9], in [4], in [5], in [6] and in [7] was “inactive” throughout.
Take `O=C1CCc2cc(OCCCCc3nnnn3C3CCCCC3)ccc2N1`: the Potency result in test [1], in test [9], in test [2], in test [4], in [5] and in test [6] was “inactive” in each case. The Potency result in [7] is “inactive”.
Regarding `OCCN1CCN(CCCN2c3ccccc3Sc3ccc(C(F)(F)F)cc32)CC1`, the Potency result in test [1], in test [2], in test [4], in test [5], in test [6] and in [7] was “inactive” in each case.
In the case of `CCCC[P+](C)(CCCC)CCCC`, the Potency result in test [8], in [9], in test [2], in test [4], in [5] and in test [6] was “inactive” throughout. Moreover, the Potency result in [7] was “inactive”. Moreover, in test [3], the Potency is 13.9 µM (active).
Consider `CCC(C)[O-].CCC(C)[O-].CCOC(=O)/C=C(/C)[O-].[Al+3]`, for which the Potency result in test [9], in test [2], in [3], in test [4], in test [5] and in [6] was “inactive” in each case. For the same molecule, in [7], the Potency result was “inactive”.
With `Nc1cc(Cl)c(O)c(Cl)c1`, the Potency result in test [1], in test [9], in [2], in test [4], in test [5] and in test [7] was “inactive” each time.
For `COc1cccc2c1C(=O)c1c(O)c3c(c(O)c1C2=O)C[C@@](O)(C(C)=O)C[C@@H]3O[C@H]1C[C@H](N)[C@H](O)[C@H](C)O1`, the Potency in [9] is 9.44 µM (active) and 30.8 µM (active); in [3] it was 1.5 µM (active) and 4.35 µM (active). In addition, the Potency entry in [2], in [6] and in test [7] was “inactive” in each case.
With `COC(=O)C1=C(C)NC(C)=C(C(=O)OCCN2CCN(C(c3ccccc3)c3ccccc3)CC2)C1c1cccc([N+](=O)[O-])c1` (centres undefined), the Potency entry in [1], in test [4], in test [5], in [6] and in test [7] was “inactive” each time. In addition, the Potency in [9] is 11.9 µM (active).
For the molecule `CN1CCN(Cc2cc(-c3ccc4[nH]c(=O)oc4c3)co2)[C@@H](c2ccc(F)cc2)C1`, the Potency entry in test [1], in test [2], in test [5], in [6] and in [7] was “inactive” throughout. For the same molecule, the Potency in [3] was 14.8 µM (active).

The values are drawn from PubChem BioAssay (Tox21).
